Data: PubChem BioAssay (NCATS)
Where “and” joins values, the source holds several entries; their conditions need not be identical. Identical values can stand only once. Records with an inconclusive call do not appear. Where a call stands in place of a potency, no number is given. Calls of active or inactive are those of the source. Calls come from the whole dose curve.

assay: Cytotoxicity counterscreen for inhibitors of SARS-CoV-2 cell entry (AID 1645845); details: cell viability (SARS-CoV-2 entry assay cells); series mostly up to 57.1 µM; activity change, negative = cytotoxicity: at the top concentration; note: nearly all actives have a fitted effect of over 50% in size
Summary of the method: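 After a 15 min room-temperature ATPLite 1step step, luminescence reflected ATP remaining in HEK293-ACE2 cells exposed to compound for 1 h plus 48 h at 37 C, with percent activity set by cell and no-cell controls.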

Row | Structure (SMILES) | Potency | activity change, negative = cytotoxicity | outcome
1 | CCCc1nc2c(C)cc(-c3nc4ccccc4n3C)cc2n1Cc1ccc(-c2ccccc2C(=O)O)cc1 | inactive | – | –
2 | CN(C)c1nc(N(C)C)nc(N(C)C)n1 | inactive | – | –
3 | OCCN1C[C@H](O)[C@@H](O)[C@H](O)[C@H]1CO | inactive | – | –
4 | Cc1ccc(C)c(OCCCC(C)(C)C(=O)O)c1 | inactive | – | –
5 | CC12CC3CC(C)(C1)CC(N)(C3)C2 | inactive | – | –
6 | COC(=O)Nc1nc2ccc(C(=O)c3ccccc3)cc2[nH]1 | – | -29.6% (inactive) | –
7 | CCOC(=O)c1ncn2c1CN(C)C(=O)c1cc(F)ccc1-2 | inactive | – | –
8 | Cc1ccccc1N1C(=O)c2cc(S(N)(=O)=O)c(Cl)cc2NC1C (stereo not given) | – | – | inactive
9 | NC12CC3CC(CC(C3)C1)C2 | inactive | – | –
10 | O=C(O)c1cn(C2CC2)c2cc(N3CCNCC3)c(F)cc2c1=O | inactive | – | –
11 | CC(C)NCC(O)c1ccc(O)c(O)c1 (stereo not given) | inactive | – | –
12 | COCCCOc1cc(C[C@@H](C[C@H](N)[C@@H](O)C[C@H](C(=O)NCC(C)(C)C(N)=O)C(C)C)C(C)C)ccc1OC | inactive | – | –
13 | CCC1(c2ccccc2)C(=O)NCNC1=O | inactive | – | –
14 | C=C(c1ccc(C(=O)O)cc1)c1cc2c(cc1C)C(C)(C)CCC2(C)C | inactive | – | –
15 | CN(CCOc1ccc(CC2SC(=O)NC2=O)cc1)c1ccccn1 (stereo not given) | – | 1.44% (inactive) | –
16 | NC(=O)OCC(COC(N)=O)c1ccccc1 | inactive | – | –
17 | CCCN[C@H]1CCc2nc(N)sc2C1 | inactive | – | –
18 | O=NN(CCCl)C(=O)NC1CCCCC1 | inactive | – | –
19 | C[C@@H](O)[C@H]1C(=O)N2C(C(=O)O)=C(S[C@@H]3CN[C@H](C(=O)N(C)C)C3)[C@H](C)[C@H]12 | inactive | – | –
20 | N[C@@H]1CONC1=O | inactive | – | –
21 | NC(=O)NO | inactive | – | –
22 | Cc1nccn1CC1CCc2c(c3ccccc3n2C)C1=O (stereo not given) | – | – | inactive
23 | CC(=O)Oc1cc2c(s1)CCN(C(C(=O)C1CC1)c1ccccc1F)C2 (stereo not given) | inactive | – | –
24 | CCn1cc(C(=O)O)c(=O)c2cc(F)c(N3CCNCC3)cc21 | inactive | – | –
25 | CC(C(=O)O)c1cccc(C(=O)c2ccccc2)c1 (stereo not given) | inactive | – | –
26 | CN(C)CCc1c[nH]c2ccc(CS(=O)(=O)N3CCCC3)cc12 | inactive | – | –

assay: Primary qHTS to identify inhibitors of SARS-CoV-2 cell entry (AID 1645846); details: SARS-CoV-2 pseudovirus cell entry assay, luminescence; activity change, negative = inhibition: at 57.1 µM (top of the series) unless noted; series mostly up to 57.1 µM; note: nearly all actives have a fitted effect of over 45% in size
Summary of the method: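 Luminescence readout (Bright-Glo luciferase) 48 h after pseudoparticle addition. HEK293-ACE2 cells, 1500/well; compound pre-incubation 1 h; Normalized to spike PP and bald PP.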

Row | Structure (SMILES) | activity change, negative = inhibition | outcome
27 | CCOC(=O)[C@H](CCc1ccccc1)N[C@@H](C)C(=O)N1Cc2ccccc2C[C@H]1C(=O)O | 3.61% | –
28 | CCCc1nc2c(C)cc(-c3nc4ccccc4n3C)cc2n1Cc1ccc(-c2ccccc2C(=O)O)cc1 | -3.28% | inactive
29 | CN(C)c1nc(N(C)C)nc(N(C)C)n1 | -16.8% | inactive
30 | CO/N=C(\C(=O)N[C@@H]1C(=O)N2C(C(=O)O)=C(CSc3nc(=O)c(O)nn3C)CS[C@H]12)c1csc(N)n1 | – | inactive
31 | OCCN1C[C@H](O)[C@@H](O)[C@H](O)[C@H]1CO | -28.6% and -30.5% | –
32 | Cc1ccc(C)c(OCCCC(C)(C)C(=O)O)c1 | -8.37% | inactive
33 | CC12CC3CC(C)(C1)CC(N)(C3)C2 | -26.3% | inactive
34 | COC(=O)C1=C(C)NC(C)=C(C(=O)OC(C)C)C1c1cccc2nonc12 (stereo not given) | – | inactive
35 | OC(Cn1cncn1)(Cn1cncn1)c1ccc(F)cc1F | -13.6% and -9.57% | –
36 | NC1[C@H]2CN(c3nc4c(cc3F)c(=O)c(C(=O)O)cn4-c3ccc(F)cc3F)C[C@@H]12 (stereo not given in full) | – | inactive
37 | COC(=O)Nc1nc2ccc(C(=O)c3ccccc3)cc2[nH]1 | -67.2% and -34.4% | –
38 | CC[C@@H]([C@H](C)O)n1ncn(-c2ccc(N3CCN(c4ccc(OC[C@@H]5CO[C@@](Cn6cncn6)(c6ccc(F)cc6F)C5)cc4)CC3)cc2)c1=O | -23.1% | –
39 | CCOC(=O)c1ncn2c1CN(C)C(=O)c1cc(F)ccc1-2 | -12.9% | inactive
40 | Cc1ccccc1N1C(=O)c2cc(S(N)(=O)=O)c(Cl)cc2NC1C (stereo not given) | -97.4% | inactive
41 | NC12CC3CC(CC(C3)C1)C2 | -26.7% | inactive
42 | CC(C)NCC(O)c1ccc(O)c(O)c1 (stereo not given) | -10.8% | inactive
43 | COCCCOc1cc(C[C@@H](C[C@H](N)[C@@H](O)C[C@H](C(=O)NCC(C)(C)C(N)=O)C(C)C)C(C)C)ccc1OC | -3.02% | inactive
44 | CCC1(c2ccccc2)C(=O)NCNC1=O | -9.71% | inactive
45 | C=C(c1ccc(C(=O)O)cc1)c1cc2c(cc1C)C(C)(C)CCC2(C)C | -6.82% | inactive

Row | Structure (SMILES) | activity change, negative = inhibition | outcome
46 | CN(CCOc1ccc(CC2SC(=O)NC2=O)cc1)c1ccccn1 (stereo not given) | -30.2% | inactive
47 | NC(=O)OCC(COC(N)=O)c1ccccc1 | -1.23% | inactive
48 | CCCN[C@H]1CCc2nc(N)sc2C1 | -3.81% | inactive
49 | O=NN(CCCl)C(=O)NC1CCCCC1 | -8.29% | inactive
50 | C[C@@H](O)[C@H]1C(=O)N2C(C(=O)O)=C(S[C@@H]3CN[C@H](C(=O)N(C)C)C3)[C@H](C)[C@H]12 | -22.9% | inactive
51 | N[C@@H]1CONC1=O | -2.51% | inactive
52 | NC(=O)NO | -10.4% | inactive
53 | Cc1nccn1CC1CCc2c(c3ccccc3n2C)C1=O (stereo not given) | -12.3% | –
54 | CN(C)/N=N/c1nc[nH]c1C(N)=O | – | inactive
55 | NC[C@H](O)c1ccc(O)c(O)c1 | 4.91% and -20.6% | –
56 | C[C@@H](c1ncncc1F)C(O)(Cn1cncn1)c1ccc(F)cc1F (stereo not given in full) | -1.38% | –
57 | CC(=O)Oc1cc2c(s1)CCN(C(C(=O)C1CC1)c1ccccc1F)C2 (stereo not given) | -16.4% | inactive
58 | CC1(C)S[C@@H]2[C@H](NC(=O)C(C(=O)O)c3ccccc3)C(=O)N2[C@H]1C(=O)O (stereo not given in full) | – | inactive
59 | CCn1cc(C(=O)O)c(=O)c2cc(F)c(N3CCNCC3)cc21 | -15.8% | inactive
60 | CC(C(=O)O)c1cccc(C(=O)c2ccccc2)c1 (stereo not given) | -2.03% | inactive
61 | CN(C)CCc1c[nH]c2ccc(CS(=O)(=O)N3CCCC3)cc12 | -5.24% | inactive
62 | CCn1cc(C(=O)O)c(=O)c2ccc(C)nc21 | – | inactive
63 | CCOc1ccccc1OCCN[C@H](C)Cc1ccc(OC)c(S(N)(=O)=O)c1 | -21.5% | –
